The whole screen tested about 1,000 compounds, of which about 250 (25%) were called active. Another 31% or so got no clear call; they are omitted. These entries were drawn from the full list. Potency and affinity values are given separately. Unmarked numbers belong to inactive results. The rule behind the calls is not given here.

A short description of this experiment: T. gondii intracellular growth, IFN-gamma absent, dose response, cell-based (AID 1259420).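 Note: host cells were HeLa; final incubation lasted 72 hours.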 Particulars: Toxoplasma gondii growth in host cells, no IFN-gamma.

As to `CCn1cc(NC(=O)c2cccc(CN3C[C@@H](C)O[C@@H](C)C3)c2)nn1`, the max activity (at 19.5 µM unless noted) was -7.36% [at 0.3 µM].

`CN(C)C(=O)c1ccc2nnc3ncn(Cc4ccccc4)c3c2c1`: the max activity (at 19.5 µM unless noted) was 9.7% [at 2.6 µM].

For the molecule `CS(=O)(=O)N1CC(=O)N2[C@H](CO)[C@@H](c3ccc(C#Cc4ccc(F)cc4)cc3)[C@H]2C1`, the max activity (at 19.5 µM unless noted) is 15.4%.

Turning to `O=C(Cc1ccccn1)N1CC(=O)N2[C@H](CO)[C@@H](c3ccc(C#CCC4CCCC4)cc3)[C@@H]2C1`, where the note is “at 19.5 µM unless noted”, the max activity is 18.5%.

`O=C(Cc1ccccn1)N1CC(=O)N2[C@H](C1)[C@H](c1ccc(C#CCC3CCCC3)cc1)[C@@H]2CO`: the max activity (at 19.5 µM unless noted) is 12.6%.

Turning to `CS(=O)(=O)N1CC(=O)N2[C@H](C1)[C@@H](c1ccc(C#Cc3ccc(F)cc3)cc1)[C@@H]2CO`, the max activity (at 19.5 µM unless noted) is 5.83% [at 2.6 µM].

As to `O=C(Cc1ccccn1)N1CC(=O)N2[C@H](CO)[C@@H](c3ccc(C#CCC4CCCC4)cc3)[C@H]2C1`, for the setting “at 19.5 µM unless noted”, the max activity was 20.5%.

With `O=C(c1ccc(F)cc1)N1CC(=O)N2[C@H](CO)[C@@H](c3ccc(C#CCC4CCCC4)cc3)[C@@H]2C1`, the max activity (at 19.5 µM unless noted) is 23.3%.

For the molecule `CS(=O)(=O)N1CCOC2C(COc3ncccn3)CCC21` (stereo unspecified), for the setting “at 19.5 µM unless noted”, the max activity was -15% [at 0.3 µM].

As for `CCOC(=O)c1c(C)[nH]c(-c2ccccc2)c1-c1ccccc1`, the max activity (at 19.5 µM unless noted) was 4.75% [at 10 µM].

For the molecule `O=C(O)c1ccc(C2C(=O)NNCC2N2CCCC2)s1` (stereo unspecified), the max activity (at 0.16 µM) was 8.24% and the max activity (at 19.5 µM) is 10.9%.

With `Fc1cccnc1OC1COC2(CCN(Cc3ccsc3)CC2)C1` (stereo unspecified), the max activity (at 19.5 µM unless noted) is 18.6%.

For `C[C@@H](N)C1CCC(C(=O)Nc2ccncc2)CC1` (stereo partly specified), where the note is “at 19.5 µM unless noted”, the max activity is -12.3% [at 0.08 µM].

Turning to `Cc1cccc(-n2ncc3c(NC4CCCCCCCCCCC4)ncnc32)c1`, the max activity (at 19.5 µM unless noted) is 8.82% [at 10 µM].

As to `COc1cccc(NC(=O)N2CC(=O)N3[C@@H](CO)[C@@H](c4ccc(C#CCC5CCCC5)cc4)[C@@H]3C2)c1`, where the note is “at 19.5 µM unless noted”, the max activity was 9.07% [at 21 µM].

In the case of `COc1cccc(NC(=O)N2CC(=O)N3[C@H](C2)[C@H](c2ccc(C#CCC4CCCC4)cc2)[C@@H]3CO)c1`, for the setting “at 19.5 µM unless noted”, the max activity was 38.8% [at 21 µM].

Regarding `COc1ccc(C#Cc2ccc([C@@H]3[C@H]4CN(C(=O)NC(C)C)CC(=O)N4[C@H]3CO)cc2)cc1`, the max activity (at 19.5 µM unless noted) is 9.38% [at 0.6 µM].

Take `COc1ccc(C#Cc2ccc([C@@H]3[C@H](CO)N4C(=O)CN(C(=O)NC(C)C)C[C@@H]34)cc2)cc1`: the max activity was -8.81% (at 5 µM) and -6.49% (at 19.5 µM).

As for `COc1ccc(C#Cc2ccc([C@H]3[C@H]4CN(C(=O)NC(C)C)CC(=O)N4[C@H]3CO)cc2)cc1`, the max activity (at 19.5 µM unless noted) was 13% [at 10 µM].

On to `O=C1NCC(=O)N2CCN(C(=O)Nc3cc(Cl)cc(Cl)c3)CC12` (stereo unspecified), for which, where the note is “at 19.5 µM unless noted”, the max activity was 17.6% [at 2.6 µM].

As for `CC(=O)N1Cc2ncn(CC3CC3)c2C(COCC2CCOCC2)C1` (stereo unspecified), the max activity (at 19.5 µM unless noted) was -7.3% [at 0.16 µM].

For `C=CCN1CCC2(CC1)CC(NCc1ccc(C)s1)c1ccccc1O2` (stereo unspecified), the max activity (at 19.5 µM unless noted) is 5.11% [at 0.3 µM].

As to `COc1ccc(C#Cc2ccc([C@H]3[C@@H](CO)N4C(=O)CN(C(=O)NC(C)C)C[C@@H]34)cc2)cc1`, under “at 19.5 µM unless noted”, the max activity is 22.6%.

For `CCCNC(=O)N1CC(=O)N2[C@@H](CO)[C@H](c3ccc(C#Cc4cccc(OC)c4)cc3)[C@@H]2C1`, the max activity (at 19.5 µM unless noted) was 15.9%.

On to `C/C=C/c1ccc([C@H]2[C@H]3CN(C(=O)Nc4cccc(OC)c4)CC(=O)N3[C@H]2CO)cc1`, for which the max activity (at 19.5 µM unless noted) is -14.5% [at 2.6 µM].

With `CCCNC(=O)N1CC(=O)N2[C@H](C1)[C@@H](c1ccc(C#Cc3cccc(OC)c3)cc1)[C@@H]2CO`, the max activity (at 19.5 µM unless noted) is 8.44% [at 2.35 µM].

For the molecule `OC1(c2cccc(C(F)(F)F)c2)CCN(Cc2ccc3[nH]ccc3c2)CC1`, the max activity (at 19.5 µM unless noted) is 6.52% [at 0.16 µM].

With `O=C(Cc1cccnc1)N1CC(=O)N2[C@H](CO)[C@@H](c3ccc(C#CC4CCCCC4)cc3)[C@@H]2C1`, the max activity runs as follows: (at 0.6 µM) -7.69%; (at 19.5 µM) 16.4%.

As to `Cc1cc(C(=O)N2CCC(c3cc4c(ncn4C)c(NCC4CC4)n3)CC2)ccc1Cl`, under “at 19.5 µM unless noted”, the max activity is 13.8%.

In the case of `Cc1ccccc1-c1ccc([C@H]2[C@H]3CN(S(=O)(=O)Cc4ccccc4)CCCCN3[C@H]2CO)cc1`, under “at 19.5 µM unless noted”, the max activity is 24.5%.

Regarding `O=S(=O)(c1ccc(F)cc1)N1CCCCN2[C@H](C1)[C@H](c1ccc(-c3cncnc3)cc1)[C@@H]2CO`, for the setting “at 19.5 µM unless noted”, the max activity was 22.3%.

With `Cc1ccccc1S(=O)(=O)N1CCCCN2[C@@H](CO)[C@@H](c3ccc(C#CCN(C)C)cc3)[C@@H]2C1`, the max activity (at 19.5 µM unless noted) is 48.3%.

`Cc1ccccc1S(=O)(=O)N1CCCCN2[C@H](C1)[C@@H](c1ccc(C#CCN(C)C)cc1)[C@@H]2CO`: the max activity (at 19.5 µM unless noted) was -29.9% [at 10 µM].

Regarding `COc1cccc(-c2ccc([C@H]3[C@H](CO)N4C(=O)CN(C(=O)c5cccnc5)C[C@@H]34)cc2)c1`, the max activity (at 19.5 µM unless noted) is -9.74% [at 1.2 µM].

On to `O=C(C1CCOCC1)N1CC(=O)N2[C@@H](CO)[C@H](c3ccc(/C=C/c4ccccc4)cc3)[C@@H]2C1`, for which the max activity (at 19.5 µM unless noted) is 7.51% [at 5 µM].

Turning to `CC(=O)N1CCC(N(C)Cc2cc(C(C)(C)C)n[nH]2)CC1`, the max activity (at 19.5 µM unless noted) is -9.85%.

`COCC(=O)N1CCC2(CC1)CC1(CCN(CC(C)C)CC1)C(=O)N2C`: the max activity (at 19.5 µM unless noted) is -12.4% [at 10 µM].

In the case of `COc1cccc(S(=O)(=O)N2CC[C@@H]3[C@H]2c2cc(C#Cc4cccnc4)ccc2N[C@@H]3CO)c1`, the max activity (at 19.5 µM unless noted) was 17.4%.

Turning to `O=S(=O)(c1ccccc1F)N1CC[C@@H]2[C@H](CO)Nc3ccc(C4=CCCCC4)cc3[C@@H]21`, the max activity (at 19.5 µM unless noted) was -15.7% [at 5 µM].

As to `CNC(=O)NCC1CCC2(CCN(Cc3ccccc3)CC2)CO1` (stereo unspecified), the max activity (at 19.5 µM unless noted) is -9.71% [at 2.6 µM].

On to `OC[C@H]1[C@H](c2ccc(-c3cccc(F)c3)cc2)[C@H]2CN(Cc3cncnc3)CCCCN21`, for which the max activity (at 19.5 µM unless noted) was 16.3%.

With `N#Cc1c(N2C[C@@H]3NCCO[C@H]3C2)c(F)cc2c(=O)c(C(=O)O)cn(C3CC3)c12`, the max activity (at 19.5 µM unless noted) is 9.32% [at 1.2 µM].

With `Cc1ccc(N2CCC[C@]3(C(=O)O)CN(CCN(C)C)C[C@H]3C2)nn1`, the max activity (at 19.5 µM unless noted) was -23.7% [at 5 µM].

These data come from PubChem BioAssay AID1259420 (Broad Institute, 2018).
